Source: PubChem BioAssay (National Center for Advancing Translational Sciences (NCATS))
This is a sample that favours compounds with a hit; in the whole collection about 3.4% have one here.
VDR inhibitor – vitamin D3 receptor (human) inhibition. hit rate 0.93% among 400,000. AID 504847. VDR-SRC2-3 peptide fluorescence polarization, 2 h. Potency, µM, inactives show max response, negative = inhibition, actives largely listed as inhibitors; further: potency means the concentration at half of the fitted maximal effect; on the % scale 0 is the no-effect control and ±100 the full control effect
Target sequence (P11473 whole entry, looked up): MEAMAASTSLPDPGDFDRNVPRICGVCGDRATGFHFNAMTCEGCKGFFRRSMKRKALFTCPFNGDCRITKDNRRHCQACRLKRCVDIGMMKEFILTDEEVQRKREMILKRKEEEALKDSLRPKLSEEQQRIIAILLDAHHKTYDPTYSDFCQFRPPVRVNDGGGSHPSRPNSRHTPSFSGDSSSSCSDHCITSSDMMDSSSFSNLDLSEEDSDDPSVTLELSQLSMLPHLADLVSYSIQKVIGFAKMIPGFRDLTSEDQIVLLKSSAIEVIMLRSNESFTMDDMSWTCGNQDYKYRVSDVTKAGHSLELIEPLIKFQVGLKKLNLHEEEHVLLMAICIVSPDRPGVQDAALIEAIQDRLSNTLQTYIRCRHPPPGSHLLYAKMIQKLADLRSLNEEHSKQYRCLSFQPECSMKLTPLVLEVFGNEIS
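Inhibition of the VDR/SRC2-3 peptide interaction is quantified by fluorescence polarization. Compounds (23 nl, pintool) incubate with the reagents for 2 hours at ambient room temperature.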
GCN5L2 inh-1 – blocks human GCN5L2 histone acetyltransferase; Potency, µM (series often up to 58.9 µM), for the others: at the highest dose activity change, negative = inhibition, actives largely listed as inhibitors; Q92830; hit rate 0.21% among 390,000; GCN5L2 HAT assay, ThioGlo1 CoA-SH fluorescence; further: potency means the concentration at half of the fitted maximal effect; on the % scale 0 is the no-effect control and ±100 the full control effect
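GCN5L2 (20nM final) in 50mM HEPES, 0.1mM EDTA pH 7.5, 0.01% Tween-20 was preincubated 15 min at room temperature with compound, then given ThioGlo1 (50uM), H3(1-25) peptide (75uM) and acetyl-CoA (70uM); CoA-thiol fluorescence (Ex340/Em540) was read at 0 and 20 min.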
PKM2 activator – increases activity of human pyruvate kinase M2. Potency, µM (series often up to 57.5 µM), for inactives: at the top dose activation, hits mostly activators. purified PKM2, Kinase-Glo ATP luminescence, activation; response scale: 0% is enzyme alone, no compound. P14618. hit rate 0.34% among 260,000. AID 1631; further: potency means the concentration at half of the fitted maximal effect; on the % scale 0 is the no-effect control and ±100 the full control effect; nearly all actives have a fitted effect of over 55% in size
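ATP formation by purified human PK-M2, quantified via coupled luciferase luminescence after 1 h at room temperature with 0.1 mM ADP and 0.5 mM PEP final.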
GLS inh – blocks human kidney-isoform glutaminase activity | GLS enzymatic activity, qHTS titration | Potency, µM (top dose mostly 45.5 µM), inactives show at the top dose activity change, negative = inhibition, usual class: inhibitors | AID 624170 | hit rate 0.21% among 410,000; further: potency means the concentration at half of the fitted maximal effect; on the % scale 0 is the no-effect control and ±100 the full control effect
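Two-point fluorescence kinetic (t0, 30 min RT) for hKGA; glutamate detected via glutamate oxidase–HRP–Amplex Red. Substrate: 1 mM L-glutamine solution; buffer 45 mM KH2PO4, pH 8.2.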
PLK1 PBD block – PLK1 (human) polo-box domain binding inhibition. Plk1 PBD binding of FITC phosphopeptide, fluorescence polarization. AID 720504. Potency, µM, inactives show max response, negative = inhibition, most hits filed as inhibitors. hit rate 2.8% among 360,000. P53350; further: potency means the concentration at half of the fitted maximal effect; series mostly up to about 57 µM; on the % scale 0 is the no-effect control and ±100 the full control effect; nearly all actives have a fitted effect of over 65% in size
Mito fusion act – mitochondrial division inhibition or fusion activation; S. cerevisiae fusion-defective mutant growth rescue, CellTiterGlo 48 h; Potency, µM (series often up to 46.1 µM), without a hit: at the top dose growth rescue (activation), most hits filed as activators; hit rate 0.23% among 320,000; further: potency means the concentration at half of the fitted maximal effect; % of control where 0% means no effect; nearly all actives have a fitted effect of over 45% in size
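Yeast fusion mutant, YPEG (non-fermentable carbon), compound, 48 h at 37C non-permissive; CellTiterGlo added, 10 min RT, luminescence read. Rescued growth = division inhibition.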
GCN5L2 inh-2 – human KAT2A HAT inhibition, hit confirmation; shares compounds with GCN5L2 inh-1; GCN5L2 HAT, ThioGlo1 CoA fluorescence, 20 min; Potency, µM, hits mostly inhibitors; hit rate 70% among 140; AID 588347
VDR confirm – confirmation of human vitamin D receptor inhibitors; shares compounds with VDR inhibitor; VDR-coactivator inhibition assay, qHTS confirmation; Potency, µM, most hits filed as inhibitors; hit rate 89% among 840; further: potency means the concentration at half of the fitted maximal effect
VDR FP fluor – confirmation of human VDR-coactivator binding inhibitors, fluorescein label. shares compounds with VDR inhibitor. VDR-coactivator binding, fluorescein fluorescence polarization. Potency, µM (top dose mostly 57.1 µM), for inactives: at the highest dose activity change, negative = inhibition, most hits filed as inhibitors. hit rate 48% among 840; further: potency means the concentration at half of the fitted maximal effect
VDR bla reporter – inhibits human VDR in beta-lactamase reporter cells; AID 602202; VDR beta-lactamase reporter cells, FRET ratio; cells co-treated with VDR agonist LG190178; shares compounds with VDR inhibitor; hit rate 23% among 840; Potency, µM (top dose mostly 46.1 µM), without a hit: at the top dose activity change, negative = inhibition, actives largely listed as inhibitors; further: potency means the concentration at half of the fitted maximal effect; on the % scale 0 is the no-effect control and ±100 the full control effect
VDR viability – counter-screen for vitamin D receptor inhibitors: cytotoxicity; shares compounds with VDR inhibitor; cytotoxicity counter-screen, cell viability, qHTS; Potency, µM (top dose mostly 48.3 µM), for the others: at the top dose activity change, negative = cytotoxicity, usual class: cytotoxic; hit rate 18% among 840; AID 602204;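 further: potency means the concentration at half of the fitted maximal effect; plate controls were DMSO for no effect and high-concentration cycloheximide for full effect; nearly all actives have a fitted effect of over 75% in size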
TbPYK confirm – confirmation of Trypanosoma brucei pyruvate kinase inhibitors; shares compounds with PLK1 PBD block; recombinant TbPYK, Kinase-Glo ATP luminescence; Potency, µM (series often up to 76.9 µM), inactives show top-dose activity change, negative = inhibition, actives largely listed as inhibitors; hit rate 67% among 890; AID 720569; further: potency means the concentration at half of the fitted maximal effect; on the % scale 0 is the no-effect control and ±100 the full control effect; nearly all actives have a fitted effect of over 70% in size
TbPYK orthogonal – orthogonal confirmation of Trypanosoma brucei pyruvate kinase inhibitors. Potency, µM (titrated, usually from 76.9 µM), for the others: top-dose activity change, negative = inhibition, hits mostly inhibitors. shares compounds with PLK1 PBD block. hit rate 62% among 890. recombinant TbPYK, ADP-Glo luminescence, 60 min; further: potency means the concentration at half of the fitted maximal effect; on the % scale 0 is the no-effect control and ±100 the full control effect; nearly all actives have a fitted effect of over 75% in size
* marks the source's active call; other numbers are inactive results; [ ] = another dose, or the depositor's remark. The call rests on the fitted dose curve; in most records, active means well fitted curve in the direction sought with a large enough effect; inconclusive means small, poorly fitted or top-dose-only effect, or another doubt; inactive means no such curve, though single readings can be large; an effect the other way counts as inactive or inconclusive.

How did Cc1ccc(-c2csc3ncn(-n4c(C)ccc4C)c(=O)c23)o1 do in these assays?
VDR inhibitor: inconclusive; GCN5L2 inh-1: inconclusive; PKM2 activator: -6.2%; GLS inh: -3.8%; PLK1 PBD block: inconclusive; Mito fusion act: 0.3%; TbPYK confirm: -23.7%; TbPYK orthogonal: inconclusive

What do the screens show for `CCCCC(CC)CO` (stereo not given)?
VDR inhibitor: -8.0%; GCN5L2 inh-1: -7.8%; GLS inh: 0.5%; PLK1 PBD block: -8.6%

Results for C[C@@H]1C[C@H]2[C@@H]3CCC4=CC(=O)C=C[C@]4(C)[C@@]3(F)C(O)C[C@]2(C)[C@@]1(O)C(=O)CO (stereo not given in full) ?
VDR inhibitor: -5.8%

How did CCCS(=O)(=O)Nc1cc(-c2cn3ccc(C)cc3n2)ccc1C do in these assays?
VDR inhibitor: 12.8%; GCN5L2 inh-1: -5.3%; GLS inh: 2.0%

Results for CCOC(=O)c1sc(NC(=O)CSc2nnc(Cc3ccccc3)o2)c(C#N)c1C ?
VDR inhibitor: 12.6µM*; GCN5L2 inh-1: inconclusive; PKM2 activator: -23.8%; GLS inh: -8.5%; PLK1 PBD block: 1.68µM*; Mito fusion act: -4.9%; GCN5L2 inh-2: 10.2*; VDR confirm: 2.99*; VDR FP fluor: inconclusive; VDR bla reporter: 73.1%; VDR viability: -2.3%

How did CC1=NOC(=O)/C1=C\c1ccc(-c2ccccc2Br)o1 do in these assays?
VDR inhibitor: 12.6µM*; GCN5L2 inh-1: 12.6µM*; PKM2 activator: 28.0%; GLS inh: inconclusive; PLK1 PBD block: 0.423µM*; Mito fusion act: -8.1%; GCN5L2 inh-2: 11.5*; VDR confirm: 9.47*; VDR FP fluor: inconclusive; VDR bla reporter: inconclusive; VDR viability: inconclusive; TbPYK confirm: inconclusive; TbPYK orthogonal: -29.3%

Results for COc1cc(/C=C(\CC(=O)O)c2nc3ccccc3s2)cc(OC)c1O ?
VDR inhibitor: -7.8%; GCN5L2 inh-1: -16.4%; PKM2 activator: 9.4%; GLS inh: inconclusive; PLK1 PBD block: -25.1%; Mito fusion act: -3.9%

How did O=C(O)c1ccc(NS(=O)(=O)c2ccc3c(c2)C2C=CCC2C(c2ccccc2F)N3)cc1 (stereo not given) do in these assays?
VDR inhibitor: inconclusive; GCN5L2 inh-1: inconclusive; PKM2 activator: 19.7%; GLS inh: -19.9%; PLK1 PBD block: inconclusive; Mito fusion act: 9.9%; TbPYK confirm: inconclusive; TbPYK orthogonal: inconclusive

Results for COc1cc(N=c2ssnc2Cl)cc(OC)c1OC ?
VDR inhibitor: inconclusive; GCN5L2 inh-1: 10µM*; PKM2 activator: -31.0%; GLS inh: inconclusive; PLK1 PBD block: 0.947µM*; Mito fusion act: 0.6%; GCN5L2 inh-2: 3.63*; TbPYK confirm: 3.55µM*; TbPYK orthogonal: 6.31µM*

Results for Cn1nnnc1Sc1ncnc2scc(-c3ccc(Cl)cc3)c12 ?
VDR inhibitor: inconclusive; GCN5L2 inh-1: -12.3%; GLS inh: 2.8%; Mito fusion act: 2.7%

Results for CCN(c1ccccc1)S(=O)(=O)c1ccc(NC(=O)c2nc(S(C)(=O)=O)ncc2Cl)cc1 ?
VDR inhibitor: 39.8µM*; GCN5L2 inh-1: -7.5%; GLS inh: 2.6%; PLK1 PBD block: 16.8µM*; Mito fusion act: -9.2%; VDR confirm: 13.4*; VDR FP fluor: inconclusive; VDR bla reporter: inconclusive; VDR viability: 16.4µM*

What do the screens show for `Cc1ccccc1NC(=O)COC(=O)CC1CCCC1`?
VDR inhibitor: -2.0%; GCN5L2 inh-1: -9.7%; GLS inh: 14.1%; PLK1 PBD block: -0.3%; Mito fusion act: 8.8%

What do the screens show for `CCn1c2ccccc2c2nc3cc(S(=O)(=O)N4CCOCC4)ccc3nc21`?
VDR inhibitor: 28.2µM*; GCN5L2 inh-1: inconclusive; PKM2 activator: -1.3%; GLS inh: 0.8%; PLK1 PBD block: 0.67µM*; Mito fusion act: 9.5%; GCN5L2 inh-2: inconclusive; VDR confirm: 5.97*; VDR FP fluor: inconclusive; VDR bla reporter: 10.0%; VDR viability: inconclusive

Results for O=C1C=CC(=O)C(C2=C3C(=O)N(CCc4ccccc4)CC(=O)N3CCC2)=C1 ?
VDR inhibitor: 31.6µM*; GCN5L2 inh-1: 14.1µM*; PKM2 activator: -35.7%; GLS inh: inconclusive; PLK1 PBD block: inconclusive; Mito fusion act: 2.8%; GCN5L2 inh-2: 18.2*; TbPYK confirm: 0.562µM*; TbPYK orthogonal: 0.891µM*

How did Cc1ccc(NN2C(=O)C=C(c3ccc(Cl)cc3)C2=O)cc1 do in these assays?
VDR inhibitor: 50.1µM*; GCN5L2 inh-1: 0.6%; PKM2 activator: 9.1%; GLS inh: 35.2%; PLK1 PBD block: 4.74µM*; Mito fusion act: 5.6%; VDR confirm: inconclusive; VDR FP fluor: inconclusive; VDR bla reporter: inconclusive; VDR viability: inconclusive

What do the screens show for `COc1cc(/C=C2/SC(=S)N(Cc3ccccc3)C2=O)ccc1O`?
VDR inhibitor: -2.0%; GCN5L2 inh-1: -16.7%; PKM2 activator: 13.6%[11.5 µM]; GLS inh: 1.4%; PLK1 PBD block: 14.6%; Mito fusion act: -27.3%
